TDP1 cell CPT = qHTS for Inhibitors of human tyrosyl-DNA phosphodiesterase 1 (TDP1): qHTS in cells in presence of CPT. 420,000 tested, 12% active. AID 686979, 2013. chicken DT40 Tdp1-/-;hTDP1 cells + 20 nM CPT, ATP luminescence, 48 h. Potency, µM (highest dose often 46.2 µM), most hits filed as inhibitors; note: nearly all actives have a fitted effect of over 55% in size
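Cell growth measured by CellTiter-Glo luminescence after a minimum 48 h, 37 C compound exposure with 20 nM CPT in Tdp1-knockout DT40 cells stably expressing hTDP1, seeded 400/well; qHTS titration format.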
IL1B secr inh = qHTS for Inhibitors of Inflammasome Signaling: IL-1-beta AlphaLISA Primary Screen; THP-1 LPS/ATP IL-1B secretion, AlphaLISA, 16 h; hits give low values; activity change, % at 57.5 µM; 360,000 tested, 4.7% active; AID 743279, 2014; in the data active = activity change below about -50%; inconclusive = mostly about -30% to -49%
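THP-1 cells pretreated 1 hr with compounds (up to 57.5 uM final), then stimulated with LPS (250 ng/mL final) plus ATP (1.25 mM final); secreted IL-1B measured by AlphaLISA after 16 hr, decreased signal indicating inhibition.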
ClpP mod = qHTS Assay for Activators of ClpP. Potency, µM (series often up to 57.5 µM). AID 651965, 2013. purified B. subtilis ClpP, FRET peptide cleavage, 20 min. 340,000 tested, 1.9% active; active = well fitted falling curve with a large enough effect; inconclusive = small, poorly fitted or top-dose-only effect; inactive = no such curve, though single readings can be large or run the other way; note: the source files actives as falling curves though it sought activators and does not explain the sign; nearly all actives have a fitted effect of over 65% in size
Target sequence (P80244 whole entry, looked up): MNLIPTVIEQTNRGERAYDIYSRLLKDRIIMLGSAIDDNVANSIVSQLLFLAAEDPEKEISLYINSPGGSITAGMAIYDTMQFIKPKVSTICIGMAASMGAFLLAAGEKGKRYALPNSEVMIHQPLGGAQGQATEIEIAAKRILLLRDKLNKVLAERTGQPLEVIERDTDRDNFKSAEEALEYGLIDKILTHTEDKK
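Buffer: 100 mM Tris/HCl pH8, 100 mM KCl, 0.05% low protease BSA, 2.5% glycerol, 0.01% Tween-20. ClpP 10 microg/mL final; 20 min RT; delta FRET normalized to ADEP and DMSO controls.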
DRD3 antagonist = qHTS of D3 Dopamine Receptor Antagonist: qHTS | D(3) dopamine receptor (Homo sapiens), P35462 | D3R cells, DiscoveRx beta-arrestin luminescence, antagonist mode; hits give low values | max response, negative = inhibition, % | 360,000 tested, 2.5% active; in the data active = max response below about -50%; inconclusive = no clear call, values can overlap the other calls
Target sequence (P35462 whole entry, looked up): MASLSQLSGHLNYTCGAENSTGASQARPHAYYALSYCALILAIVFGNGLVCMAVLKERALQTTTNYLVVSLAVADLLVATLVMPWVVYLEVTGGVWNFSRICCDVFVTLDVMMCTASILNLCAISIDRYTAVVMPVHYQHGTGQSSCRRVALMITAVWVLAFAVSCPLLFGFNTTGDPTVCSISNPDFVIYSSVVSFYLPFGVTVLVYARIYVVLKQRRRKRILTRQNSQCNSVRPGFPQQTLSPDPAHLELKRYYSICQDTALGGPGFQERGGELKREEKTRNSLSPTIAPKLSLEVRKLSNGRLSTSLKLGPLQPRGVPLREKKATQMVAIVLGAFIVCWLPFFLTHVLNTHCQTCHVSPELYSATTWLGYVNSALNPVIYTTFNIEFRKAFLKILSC
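Cells plated overnight at 1500 cells/well, then exposed to library compounds with dopamine controls for 90 minutes at 37 degrees C. DiscoveRx reagent added for 30–60 minutes at room temperature; luminescence read, quantitative HTS format.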
TDP1 cell noCPT = qHTS for Inhibitors of human tyrosyl-DNA phosphodiesterase 1 (TDP1): qHTS in cells in absence of CPT; AID 686978, 2013; 420,000 tested, 15% active; DT40 Tdp1-/- hTDP1 cells, no CPT, ATP luminescence, 48 h; Potency, µM (titrated, usually from 46.2 µM), usual class: inhibitors; note: nearly all actives have a fitted effect of over 55% in size
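Camptothecin absent (DMSO only). Human TDP1-complemented DT40 knockout cells, 400 cells/well, 37 °C for minimum 48 hr; ATP measured via CellTiter-Glo, 30 min dark incubation, luminescence.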
DRD3 agonist = qHTS of D3 Dopamine Receptor Agonist: qHTS; AID 652048, 2013; D(3) dopamine receptor (Homo sapiens), P35462; max activation, %; D3R DiscoveRx beta-arrestin cells, luminescence, 90 min; 410,000 tested, 0.58% active; in the data active = max activation above about 30%
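Agonist mode: compounds and dopamine controls were applied to plated cells for 90 min at 37 degrees C after an overnight attachment at 1500 cells/well. Luminescent read-out followed 30 - 60 minutes at room temperature with DiscoveRx detection reagent.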
Numbers stand for hits; . = inactive; ? = inconclusive; / = no result given. Compounds with a hit are over-represented: about 21% of the library has one in this group of screens. Unless noted, calls come from the whole dose curve; as a rule, active = well fitted inhibition curve with a large enough effect; inconclusive = small, poorly fitted or top-dose-only effect; inactive = flat fitted curve, though single readings scatter.

SMILES | TDP1 cell CPT | IL1B secr inh | ClpP mod | DRD3 antagonist | TDP1 cell noCPT | DRD3 agonist
CCN(C(=O)C1CCCN(c2ncnc3c2nc2n3CCCCC2)C1)c1cccc(C)c1 (centres undefined) | 12µM | / | . | / | 5.8µM | .
COCCN1CCN(C(=O)C2CCC(=O)N(CCc3ccccc3)C2)CC1 (centres undefined) | . | . | . | . | . | .
CC(CCc1ccccc1)NC(=O)COC(=O)c1cc(NS(=O)(=O)c2ccc(Cl)c([N+](=O)[O-])c2)ccc1O (centres undefined) | ? | -98 | . | . | ? | .
CCOc1ccc2[nH]c(C)c(CN3CCN(CC)CC3)c(=O)c2c1 | . | . | 15.8µM | . | . | .
O=C(/C=C/c1ccc[nH]1)c1ccccc1 | 26µM | ? | / | . | ? | .
O=C(Nc1cccc(C(F)(F)F)c1)Nc1ccc2snnc2c1 | 3.66µM | / | . | / | 5.17µM | .
CC(C)(C)C1=CC(=O)C(=O)C(C(C)(C)C)=C1 | 0.65µM | -65 | . | ? | 1.3µM | .
COc1ccc(Nc2ncc3c(n2)CC(c2ccc(C)cc2)CC3=O)cc1 (centres undefined) | ? | . | . | . | 8.2µM | .
CC(C)NC(=O)Nc1ccc2c(c1)N(C)C(=O)c1ccccc1S2 | ? | / | . | / | . | .
CN(C)c1ccc(CCC2C=Cc3ccccc32)cc1 (centres undefined) | ? | / | . | / | ? | /
O=C(NCC(c1ccco1)N1CCc2ccccc2C1)c1ccccc1 (centres undefined) | ? | . | . | -53 | ? | .
CC1CCCN(C(=O)c2cccc(S(=O)(=O)NCc3ccccc3)c2)C1 (centres undefined) | ? | . | . | -54 | ? | .
CN1CCN(c2ccc(NC(=O)c3sc4ccccc4c3Cl)cc2)CC1 | 11.6µM | ? | . | . | 13µM | .
O=S1(=O)CC(N2CCCCC2)CN1Cc1cn(Cc2ccc(F)cc2)nn1 (centres undefined) | . | . | . | . | . | .
Cc1cccc(C(=O)Nc2cccc(C(=O)NC3CCCC3)c2)c1 | ? | ? | . | . | ? | .
COC(=O)[C@H](Cc1ccccc1)NC(=O)/C=C/[C@H]1O[C@@H](n2cc(C)c(=O)[nH]c2=O)C[C@@H]1O | . | . | . | . | . | .
Cc1ccc(S(=O)(=O)N2CCC(C(=O)N(C)C3CCS(=O)(=O)C3)CC2)cc1 (centres undefined) | 23µM | . | . | . | ? | .
COc1ccc(C(=O)/C=C2\C(=O)Nc3ccc(Br)cc32)cc1 | 2.91µM | -98.6 | . | . | 18.4µM | .
COc1ccc(N2CCN(C(=O)Nc3ccccc3C)CC2)cc1 | . | . | . | . | . | .
Nc1nc(Oc2ccc(F)cc2)c(Br)c(=O)[nH]1 | . | . | . | . | . | .
CCOC(=O)c1cccc(NS(=O)(=O)c2ccc(-c3coc(C)n3)cc2)c1 | . | / | . | / | ? | .
COC(=O)c1cc(OC)c(OC)cc1NCC(=O)Nc1ccc(C)cc1 | . | -52.1 | ? | . | . | .
Cc1ccc(-c2nc3ccc(Cl)cn3c2Cc2cccc(F)c2)cc1 | 20.6µM | . | ? | . | ? | .
CN1CCN(c2nc(-c3ccccc3)nc3c2oc2ccccc23)CC1 | ? | . | . | . | ? | .
COc1ccc(NC(=O)c2cc(C(C)=O)n3ccccc23)cc1 | . | / | . | / | ? | .
SMILES | TDP1 cell CPT | IL1B secr inh | ClpP mod | DRD3 antagonist | TDP1 cell noCPT | DRD3 agonist
COc1ccc(C2CC(c3cccs3)=NN2C(=O)CSc2nc3ccccc3o2)cc1 (centres undefined) | ? | . | 32µM | . | ? | .
Cc1ccc(NC(=O)COc2ccc3oc4c(c3c2)CCCC4)cc1C | . | / | . | / | . | .
C=CCn1c(SCc2nc3cc(C(=O)OC)ccc3c(=O)[nH]2)nc2sc(CC)cc2c1=O | ? | . | . | . | 18µM | .
Cc1ccc(NC(=O)CCN2CC(C)OC(C)C2)cc1C (centres undefined) | . | . | . | . | . | .
O=C(NCCOc1ccccc1)C(=O)c1c[nH]c2ccccc12 | . | . | . | . | . | .
CC(=O)Nc1ccc(C=C(C(C)=O)C(C)=O)cc1 | . | ? | . | . | ? | .
O=C(c1cnccn1)N1CCC2(CC1)CCN(c1ccccc1)CC2 | . | / | / | / | ? | /
O=C(NC(c1ccc(Cl)cc1)c1ccccn1)C1CCN(CCOc2ccc(Cl)cc2Cl)CC1 (centres undefined) | ? | . | . | -77 | 18µM | .
CCOc1ccccc1NC(=O)COC(=O)c1ccc2ccccc2n1 | . | . | . | . | . | .
NS(=O)(=O)c1ccc(CCNC(=O)C(=O)NCC2OCCN2S(=O)(=O)c2ccc(F)cc2)cc1 (centres undefined) | . | . | . | . | . | .
CCc1c(C)n2nc(C)cc2[nH]c1=O | . | . | 13µM | . | . | .
O=C(NNC(=O)c1ccc(-c2ccccc2)cc1)c1ccccc1 | . | . | . | . | . | .
COc1ccc(/C=C/C(=O)Nc2sc3c(c2C(N)=O)CCC(C)C3)cc1OC (centres undefined) | / | / | . | / | / | 37.2
O=C(OCc1ccccc1C(F)(F)F)c1ccc(Br)c(S(=O)(=O)N2CCOCC2)c1 | ? | . | . | . | ? | .
Cc1ccc(N/C(N)=N/c2nc(CSc3nnc(C)s3)cc(=O)[nH]2)c(C)c1 | 0.65µM | . | . | . | 0.82µM | .
Cc1ccc(NC(=O)CN2C(=O)c3ccccc3C2=O)nc1 | . | . | / | . | . | .
CC(=O)Nc1nonc1-c1nnc(SCC(=O)Nc2ccc(C)c(Cl)c2)n1C | . | / | . | / | . | .
CNC(=O)c1ccccc1NC(=O)c1cccc(S(=O)(=O)N2CCC(C)CC2)c1 | 20.6µM | . | . | . | 16.4µM | .
COc1ccc(C2Nc3ccccc3C(=O)N2c2ccc(F)cc2)cc1COc1ccc(NC(C)=O)cc1 (centres undefined) | ? | / | . | / | 25µM | /
O=C(Nc1ncc([N+](=O)[O-])s1)c1cccs1 | 18µM | . | . | . | 10µM | .
O=C(COC(=O)c1c(F)cccc1Cl)NCC1CCCCC1 | ? | . | . | . | . | .
COc1ccc(NC(=S)Nc2ccc(Oc3ccccc3)cc2)cc1 | 23.1µM | . | . | . | ? | .
O=C(NC(=S)NC1CCC(O)CC1)c1ccco1 (centres undefined) | . | . | . | . | . | .
O=C(OCn1ncc(Cl)c(Cl)c1=O)c1ccccc1Cl | 2.3µM | -97 | . | -70 | 4.6µM | .
CC(=O)N1CCC2(CCN(Cc3nccs3)CC2)CC1 | . | / | / | / | . | /
COc1cccc(C(O)c2nc(-c3cccc(C#N)c3)cs2)c1 (centres undefined) | ? | . | . | . | ? | .

Bioassay records (PubChem)
